Measured values as given in PubChem BioAssay (NCATS).
Records with an inconclusive call do not appear. A call without a number means that no potency is given here. Active and inactive are the calls of the source. Calls follow the shape of the dose curve; as a rule, active = well fitted inhibition curve with a large enough effect; inconclusive = small, poorly fitted or top-dose-only effect; inactive = flat fitted curve, though single readings scatter.

Molecular target: Calcium and integrin-binding protein 1 (Homo sapiens) (UniProt Q99828)
Experiment: Primary qHTS for Identification of Calcium Integrin Binding Protein 1 (CIB1) Competitor (AID 1508620);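 also: GST tagged CIB1 binding a fluorescein labelled alphaIIb integrin peptide tracer; top concentration of the series differs between compounds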
Details: CIB1-GST / FITC-alphaIIb peptide fluorescence polarization; series mostly up to 57.7 µM
Procedure, shortened: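 Fluorescence polarization competition: CIB1-GST (1 uM final) preincubated with compound 15 min at room temperature, then FITC-labeled alphaIIb peptide (100 nM final) added for another 15 min. Polarization read at Ex 480/Em 540.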

Chain of Calcium and integrin-binding protein 1 (Homo sapiens) (Q99828 whole entry, looked up): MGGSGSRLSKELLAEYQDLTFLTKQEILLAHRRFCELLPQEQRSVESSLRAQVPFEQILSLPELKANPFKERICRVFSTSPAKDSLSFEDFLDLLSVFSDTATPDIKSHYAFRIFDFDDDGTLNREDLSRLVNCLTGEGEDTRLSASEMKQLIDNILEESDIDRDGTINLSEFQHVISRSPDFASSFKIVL

| Structure (SMILES) | Potency | activity change, negative = inhibition |
| --- | --- | --- |
| CC1=CC(=O)CC(C)(C)C1(O)CCC(C)O (stereo not drawn) | inactive | – |
| CC(CCC1C(C(=O)O)=CC(=O)CC1(C)C)O[C@@H]1O[C@H](CO)[C@@H](O)[C@H](O)[C@H]1O (stereo partly drawn) | inactive | – |
| C=C1C2(CCC(=O)OC2(C)C)CC(OC(=O)/C(C)=C/C)C2(C)C13OC14C(=O)OC(C)(C(=O)C12C(=O)OC4C)C3OC(C)=O (stereo not drawn) | inactive | – |
| CC(C#N)C(C)O[C@@H]1O[C@H](CO)[C@@H](O)[C@H](O)[C@H]1O (stereo partly drawn) | inactive | – |
| COc1cc(C2c3cc(O)c(OC)cc3CC(CO)C2CO)ccc1O (stereo not drawn) | inactive | – |
| C=CC(C)(O)CO[C@@H]1O[C@H](CO)[C@@H](O)[C@H](O)[C@H]1O (stereo partly drawn) | inactive | – |
| CCc1nc(C(N)=O)c(Nc2ccc(N3CCC(N4CCN(C)CC4)CC3)c(OC)c2)nc1NC1CCOCC1 | inactive | – |
| C[C@@H]1O[C@@H](O[C@H]2[C@H](OC(=O)[C@]34CCC(C)(C)C[C@H]3C3=CCC5[C@@]6(C)C[C@H](O)[C@H](O[C@@H]7O[C@H](CO)[C@@H](O[C@@H]8O[C@H](CO)[C@@H](O)[C@H](O)[C@H]8O)[C@H](O)[C@H]7O)[C@@](C)(CO)C6[C@H](O)C[C@@]5(C)[C@]3(C)C[C@H]4O)OC[C@H](O)[C@@H]2O)[C@H](O)[C@H](O)[C@H]1O[C@@H]1OC[C@@H](O)[C@H](O[C@@H]2OC[C@](O)(CO)[C@H]2O)[C@H]1O (stereo partly drawn) | – | 4.23% [at 12.4 µM] (inactive) |
| CC1(C)CCC(C)(C)c2cc3c(cc21)Sc1ccccc1N=C3c1ccc(C(=O)O)cc1 | inactive | – |
| O=C1Nc2ccc(O)cc2O[C@H]1O[C@@H]1O[C@H](CO)[C@@H](O)[C@H](O)[C@H]1O | inactive | – |
| C[C@@H]1O[C@@H](O[C@H]2[C@H](OC(=O)C34CCC5(C)C(=CCC6C7(C)CC(O)C(O[C@@H]8O[C@H](C(=O)O)[C@@H](O)[C@H](O)[C@H]8O)C(C)(C(=O)O)C7CCC65C)C3CC(C)(C)CC4O)O[C@H](C)[C@@H](O)[C@@H]2O)[C@H](O)[C@@H](O[C@@H]2OC[C@](O)(CO)[C@H]2O[C@@H]2O[C@H](CO)[C@@H](O)[C@H](O)[C@H]2O)[C@H]1O (stereo partly drawn) | – | -1.08% [at 12.4 µM] (inactive) |
| C[C@@H]1O[C@@H](O[C@H]2[C@H](OC(=O)C34CCC(C)(C)CC3C3=CCC5C6(C)CC(O)C(O[C@@H]7O[C@H](CO)[C@@H](O)[C@H](O)[C@H]7O)C(C)(C(=O)O)C6CCC5(C)C3(CO)CC4)O[C@H](C)[C@H](O)[C@@H]2O)[C@H](O)[C@H](O)[C@H]1O[C@@H]1OC[C@@H](O)[C@H](O)[C@H]1O (stereo partly drawn) | inactive | – |
| NC(=O)c1cccc(-c2cc(O)cc(OC(=O)NC3CCCCC3)c2)c1 | inactive | – |
